Data reported in PubChem BioAssay AID778 (Sanford-Burnham Center for Chemical Genomics, 2007).
The campaign covered roughly 96,000 compounds. About 20,000 (21%) were called active.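 How the source made its calls: active means CYP2C19 inhibition above a set limit at 5 µM in the primary screen (cut at about 50% in these data); inactive means the rest.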 The list is a sample of the results.

What follows are molecules tested against Cytochrome P450 2C19 (Homo sapiens) (UniProt P33261) (assay: blockers of cytochrome P450 2C19 activity – biochemical, luminescence, ADME assay, primary screen (AID 778;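 further: plate controls were negative control wells for no effect and 2.5 mM tranylcypromine positive control for full effect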)). Settings: CYP2C19 Supersomes, luciferin-H EGE luminescence, 30 min; at 5 µM; hits give high values.
Chain of Cytochrome P450 2C19 (Homo sapiens) (P33261 whole entry, looked up): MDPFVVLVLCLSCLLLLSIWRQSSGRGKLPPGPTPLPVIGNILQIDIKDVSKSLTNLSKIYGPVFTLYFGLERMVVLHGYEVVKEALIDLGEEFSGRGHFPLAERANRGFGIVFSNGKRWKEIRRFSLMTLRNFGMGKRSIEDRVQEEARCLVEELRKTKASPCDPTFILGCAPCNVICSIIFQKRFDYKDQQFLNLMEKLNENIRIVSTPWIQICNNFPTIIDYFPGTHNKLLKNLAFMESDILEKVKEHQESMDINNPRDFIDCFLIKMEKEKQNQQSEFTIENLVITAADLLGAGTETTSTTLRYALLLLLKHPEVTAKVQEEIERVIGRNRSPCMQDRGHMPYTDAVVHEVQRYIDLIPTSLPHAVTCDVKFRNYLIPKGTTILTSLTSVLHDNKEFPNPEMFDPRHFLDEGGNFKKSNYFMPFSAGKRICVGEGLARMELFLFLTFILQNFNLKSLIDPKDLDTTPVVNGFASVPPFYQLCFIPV

| SMILES | inhibition |
| --- | --- |
| Cn1c(Cc2csc(N)n2)nnc1SC/C=C/c1ccccc1 | 61.6% (active) |
| CCOC(=O)c1cc(NC(=O)SCC(=O)O)c(C)nc1C | 24.3% (inactive) |
| CCOc1ccc(N2C(=O)CC(N(O)c3ccccc3)C2=O)cc1 (centres undefined) | 20.3% (inactive) |
| CCSc1nc(-c2ccc(OC)cc2)cc(-c2ccc(OC)cc2)c1C#N | 32.3% (inactive) |
| CC1(C)Cc2c(sc3nc4n(c(=N)c23)CCCCC4)CO1 | -6.4% (inactive) |
| Cc1ccc(NC(=O)c2cc(-c3ccc(C)o3)nc3ccccc23)nc1 | -3.9% (inactive) |
| CCOC(=O)c1cc2ccccc2nc1C | 12.8% (inactive) |
| COc1cc(OC)cc(C(=O)NC2CCN(C(=O)N3c4ccccc4Sc4ccccc43)CC2)c1 | 5.8% (inactive) |
| Cc1ccc(C(=O)c2c(NC(=O)c3ccncc3)sc3c2CCCC3)cc1 | 28.7% (inactive) |
| Cn1c(=O)c2cn(-c3cccc4ccccc34)cc2n(C)c1=O | 49.2% (inactive) |
| CCCCn1c(CN2CCN(CCO)CC2)nc2ccccc21 | 20.4% (inactive) |
| CCN(CC)CCNC(=O)C1c2ccccc2C(=O)N(C)C1c1cn(C)c2ccccc12 (centres undefined) | -5.9% (inactive) |
| Nc1nonc1-c1nc2ccccc2n1Cc1ccc(F)cc1 | 44.1% (inactive) |
| O=S(=O)(NCc1ccccn1)c1ccc(Br)s1 | 61.6% (active) |
| Cc1ccc(S(=O)(=O)N2C3C=CC(C3)C2C(=O)O)cc1 (centres undefined) | 10.3% (inactive) |
| C=CCn1c(SCn2nnc3ccccc3c2=O)nnc1-c1ccc(Cl)cc1 | 87.2% (active) |
| O=S(=O)(O)c1nc2ccccc2n1Cc1ccc(Cl)cc1Cl | 11.3% (inactive) |
| CCOC(=O)C(CC)Sc1ncnc2c1nnn2-c1ccc(F)cc1 (centres undefined) | 10.5% (inactive) |
| Cc1ccc2nc(/C(C#N)=C\c3ccc(OC(=O)c4cccs4)cc3)[nH]c2c1 | 50.9% (active) |
| CCCCN(C)C(=O)c1ccc2c(c1)N(CC)C(=O)c1ccccc1S2(=O)=O | 22.5% (inactive) |
| CCOc1ccccc1N=C1NC(=O)CS1 | -12.1% (inactive) |
| CN1/C(=C\C(=O)c2oc3ccccc3c2N)C(C)(C)c2ccccc21 | 47.9% (inactive) |
| COc1ccc(NC(C)=O)cc1NC(=O)CN1CCN(C2c3ccccc3-c3ccccc32)CC1 | 64.9% (active) |
| Cc1nnc(SCC(=O)NCc2ccccc2)s1 | -3.1% (inactive) |
| Cc1ccc(-n2nc3ccc(NC(=O)/C=C/c4ccco4)cc3n2)cc1C | -6.9% (inactive) |
| CCc1nn(-c2cc(Oc3cccc4ccccc34)nc(-c3ccccc3)n2)c(N)c1C#N | 0.4% (inactive) |

| SMILES | inhibition |
| --- | --- |
| Cc1ccc(C)c(NC(=O)C2CCCN2C(=O)OC(C)(C)C)c1 (centres undefined) | 11.7% (inactive) |
| COc1ccc(N(CC(=O)N/N=C/c2cccs2)S(=O)(=O)c2ccc(OC)c(OC)c2)cc1 | 99.3% (active) |
| COc1ccc(NS(=O)(=O)c2ccc(NC(=O)C(C)(C(F)(F)F)C(F)(F)F)cc2)nn1 | -7.1% (inactive) |
| COC(=O)c1cnn2c(C(F)(F)F)cc(-c3ccco3)nc12 | -9% (inactive) |
| CC1=NN(c2cccc(Cl)c2)C(=O)C12CC(C)=C(C)CS2 (centres undefined) | 90% (active) |
| COc1ccc2c(c1)SC(C)CC2=O (centres undefined) | 79.6% (active) |
| O=C(O)C1CCCN1S(=O)(=O)c1ccc2c(c1)CCC2 (centres undefined) | -10.4% (inactive) |
| CCCCc1nc2ccccc2c(=O)n1NC(=O)c1c(O)c2cccc3c2n(c1=O)CC3 | 8% (inactive) |
| COC(=O)[C@H](C(C)C)n1c(C)c(C(C)=O)c(C(C)=O)c1C | 6.6% (inactive) |
| Cc1ccc(F)cc1NC(=O)c1cccc(N(C)C)c1 | 8.6% (inactive) |
| COc1ccc(NC(=O)Cn2nnc(C(=O)NCCc3ccc(OC)c(OC)c3)c2N)cc1 | 4.1% (inactive) |
| c1ccc2[nH]c(-c3nc4ccccc4[nH]3)nc2c1 | 53.1% (active) |
| CC1(C)CC(=O)C=C(NCCN2CCNCC2)C1 | -7.9% (inactive) |
| CCCC(=O)N1c2ccccc2NC2=C(C(=O)CCC2)C1c1ccc(F)cc1 (centres undefined) | 48.1% (inactive) |
| O=C(NCc1cn2ccsc2n1)Nc1ccc(Cl)cc1 | 29.8% (inactive) |
| CCOc1ccc2nc(SC(CC)C(=O)Nc3cc(C)on3)sc2c1 (centres undefined) | 0.6% (inactive) |
| CC(C)CCNC(=O)C(C)N(C(=O)Cn1nnc(-c2ccc(F)cc2)n1)C1CCCC1 (centres undefined) | 78.7% (active) |
| CN(C)c1ccnc(Oc2ccc(F)cc2)c1C#N | 32.1% (inactive) |
| CCOC(=O)c1cc2n(c1N)-c1ccccc1C2=O | 26.7% (inactive) |
| O=C(/C=C/Sc1ncn[nH]1)c1ccc(Cl)cc1 | 38.2% (inactive) |
| CC(=O)c1cnn(-c2cc(Oc3ccc(F)cc3)ncn2)c1C | 46.1% (inactive) |
| O=C(c1cccs1)N1CCCC(c2nc(-c3ccc(F)cc3)no2)C1 (centres undefined) | 64% (active) |
| Cc1ccsc1C(=O)OCC(=O)c1cc2ccccc2o1 | 44.1% (inactive) |
| O=C(Nc1ccc(Cl)cc1)c1cc2nc(C3CC3)cc(C(F)(F)F)n2n1 | -6.4% (inactive) |
| O=C(NCc1cccs1)c1ccc2c(c1)ncn2C1CCCC1 | 5.6% (inactive) |
| CCCCn1nnnc1NCc1cc(OC)c(OC)c(OC)c1 | 79.8% (active) |

| SMILES | inhibition |
| --- | --- |
| Cc1cc(Nc2ccccc2)n(CCC#N)n1 | -5.9% (inactive) |
| OC(COc1ccc2c(c1)CCC2)CN1CCN(c2cccc(Cl)c2)CC1 (centres undefined) | 59.3% (active) |
| N/C(=N\c1nc2ccccc2o1)NC(=O)C(Cc1ccccc1)N1C(=O)c2ccccc2C1=O (centres undefined) | 35.9% (inactive) |
| Cc1cccc(C)c1NC(=O)c1ccc(CN2CCc3ccccc3C2)cc1 | -19.5% (inactive) |
| O=C(c1cccc(C(=O)N2CCc3ccccc32)n1)N1CCc2ccccc21 | 12.3% (inactive) |
| COc1ccc(C)cc1-n1nnnc1SCC(=O)c1cc(C)n(Cc2ccco2)c1C | 98.7% (active) |
| CC1(C)COC(c2cccn2Cc2ccccc2Cl)=N1 | 2.4% (inactive) |
| CC(C)C[C@@H](N)c1nnc(SCC(=O)c2ccc(Cl)cc2)o1 | 90.5% (active) |
| Cc1ccc(OC(=O)c2ccccc2C(=O)OCC(F)(F)C(F)F)cc1 | 88.6% (active) |
| COc1cccc(-c2nnc(SCCOc3ccc4c(C)cc(=O)oc4c3)o2)c1 | -15.6% (inactive) |
| C/C(Cl)=C\Cn1c(Nc2cccc(C)c2)nc2c1c(=O)n(C)c(=O)n2C | -5.6% (inactive) |
| Cc1nnc(NC(=O)CSc2nccn2-c2cccc(C)c2C)s1 | 13.4% (inactive) |
| c1ccc(-c2oc3ncnc(N4CCOCC4)c3c2-c2ccccc2)cc1 | 9.2% (inactive) |
| CCCCN(CC)CCCNC(=O)CS(=O)(=O)Cc1nc(-c2cccc(OC)c2)oc1C | -1.1% (inactive) |
| Cc1ccc(NC2(C#N)C(=O)Nc3ccccc32)cc1 (centres undefined) | 60.3% (active) |
| O=C1c2ccccc2C(Nc2ccc3c(c2)OCCO3)N1Cc1ccco1 (centres undefined) | 72.9% (active) |
| Cc1ccc(-n2c(SCC(=O)Nc3ccc4c(c3)OCO4)nnc2-c2ccoc2C)cc1 | -13% (inactive) |
| O=C(NCCN1CCN(Cc2ccccc2)CC1)c1cc2c(=O)[nH]c3ccccc3c2s1 | -2.7% (inactive) |
| O=C(CN1CCOCC1)N1CCCc2c1c(=O)oc1ccc(OCc3ccccc3)cc21 | 29.5% (inactive) |
| Cc1cc2c(c(=O)n1C)C(C(C)C)C(C#N)=C(N)O2 (centres undefined) | 3.4% (inactive) |
| CCCOc1cc(C)c(S(=O)(=O)n2nnc3ccccc32)cc1C | -9.4% (inactive) |
| O=S1(=O)CC(NCc2ccccc2)C(Nc2ccc(Cl)cc2)C1 (centres undefined) | 46.7% (inactive) |
| c1ccc(Nc2n[nH]nc2-c2ccccc2)cc1 | 84.7% (active) |
| COc1cc(OC)cc(C(=O)Nc2ccc(-c3nc4ccccc4o3)c(O)c2)c1 | 22.3% (inactive) |
| N#C/C(=C/c1ccc(Cl)cc1)NC(=O)c1ccccc1 | 3.3% (inactive) |
| COc1ccc(C2SCCN2S(=O)(=O)c2ccccc2)cc1OC (centres undefined) | 48.2% (inactive) |

| SMILES | inhibition |
| --- | --- |
| CCS(=O)(=O)Nc1cc(C(=O)OC)ccc1C(=O)OC | 49.8% (inactive) |
| CCc1c(O)nc(SCC(=O)Nc2ccccc2)n(C(C)CC)c1=O (centres undefined) | 0.7% (inactive) |
| COCCNC(=S)c1ccc(OC)cc1 | 18% (inactive) |
| C/C(=C(\C#N)C(=O)NCCCN1CCOCC1)N(C)C | -11.3% (inactive) |
| O=C(Cc1ccc(F)cc1)NC1CCCC1 | 43.4% (inactive) |
| COc1ccc(C(=O)Nc2ccc(S(=O)(=O)Nc3onc(C)c3C)cc2)cc1OC | 15.5% (inactive) |
| CCN1C(=O)c2cccc3c(N)ccc1c23 | 23.7% (inactive) |
| CC1Cc2ccccc2N1C(=O)CSc1nnc(-c2ccc(S(=O)(=O)N3CCCCC3)cc2)o1 (centres undefined) | 12.5% (inactive) |
| CCCCC(=O)Nc1ccc(C(=O)NCCCn2ccnc2)cc1 | 37.9% (inactive) |
| Cc1c(C=O)c2ccccn2c1C(=O)c1ccncc1 | 85.8% (active) |
| COC(=O)C(C)n1cnc2c(nnn2-c2cccc(Cl)c2)c1=O (centres undefined) | 24.7% (inactive) |
| C=CCn1c(-c2ccc3[nH]c(C)c(C)c3c2)n[nH]c1=S | 29.1% (inactive) |
| CCc1nc2oc3ccccc3c(=O)c2c(=O)n1Cc1ccc(OC)cc1 | -0.6% (inactive) |
| O=C(CCN1C(=O)c2ccccc2C1=O)NCCN1CCOCC1 | -17.4% (inactive) |
| Cc1ccccc1-n1c(C)cc(/C=N/NC(=O)c2ccc(CN3CCOCC3)cc2)c1C | 24.3% (inactive) |
| CCNC(=O)N1CCNC(=O)C1CC(=O)Nc1ccc(C(=O)OCC)cc1 (centres undefined) | 3.6% (inactive) |
| CC1(C)CC(=O)C2=C(C1)NCN(CCCN1CCOCC1)C2 | -0.8% (inactive) |
| CCCCn1c(CCCNC(=O)CC)nc2ccccc21 | -20% (inactive) |
| O=C(Nc1cccc(NC(=O)N2CCN(c3ccccc3)CC2)c1)N1CCN(c2ccccc2)CC1 | 72% (active) |
| O=C(N/N=C/C=C/c1ccccc1)C1CC1(c1ccccc1)c1ccccc1 (centres undefined) | -19.2% (inactive) |
| COc1cccc(/C=N/NC(=O)c2cccc([N+](=O)[O-])c2)c1OS(=O)(=O)c1ccc(C)cc1 | 1.4% (inactive) |
| CCOC(=O)CSc1nc2c(sc(=S)n2CCc2ccccc2)c(=O)n1Cc1ccco1 | 20.9% (inactive) |
| Cc1nc(N2CCOCC2)nc2c1CCCC2 | 28.5% (inactive) |
| Cc1[nH]nc(-c2ccc(OCc3cnn(-c4ccccc4)c3)cc2O)c1Oc1ccc(Cl)cc1 | 20.9% (inactive) |
| CCC(C)NC(=O)N[C@@H](CCSC)C(=O)O (some centres undefined) | -1.9% (inactive) |
| COc1ccc(C2CC(=O)n3c(nc4ccccc43)S2)cc1OC (centres undefined) | 11.9% (inactive) |
